ERa coact inh: ERα–SRC-1 coactivator interaction inhibitors, primary screen, biochemical, TR-FRET, ERα LBD, estradiol-bound | AID 629, 2007 | TR-FRET ER-alpha LBD / SRC-1 peptide | inhibition, % at 25.6 µM | hit rate 1.7% among 86,000; in the data active = inhibition above about 50%;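 also: 0% = receptor plus peptide control and 100% = peptide only without receptor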
FAK blocker: FAK kinase inhibitors, primary screen, biochemical; Focal adhesion kinase 1 (Homo sapiens), Q05397; biochemical FAK kinase activity assay; inhibition, %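 (tested at 7 µM)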; hit rate 0.84% among 97,000; AID 727, 2007; in the data active = inhibition above about 19%;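 also: 0% = DMSO and 100% = reference compound high control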
LYP inh 2: PTPN22 phosphatase inhibitors, primary screen, biochemical, DiFMUP fluorescence, 2 µM; Tyrosine-protein phosphatase non-receptor type 22 (Homo sapiens), Q9Y2R2; recombinant LYP catalytic domain; inhibition, % at 2 µM; hit rate 0.21% among 96,000;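 active = inhibition at 2 µM at or above a set limit, the screen mean plus 3 SD, cut at about 24% in these data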;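 also: 0% = DMSO with enzyme and 100% = enzyme fully blocked by orthovanadate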
ERb SRC1 inh: inhibitors of ERβ-SRC1 coactivator interaction, primary screen, biochemical, TR-FRET, ERβ LBD, SRC-1 peptide. TR-FRET ER-beta LBD / SRC1-Cy5 peptide binding; receptor agonist-loaded with 1 µM estradiol. inhibition, % at 25.6 µM. hit rate 1.3% among 86,000;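 active = compounds whose percent inhibition of the receptor-coactivator binding signal exceeds about 50% in the single-dose screen, limit read from the data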;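 also: 0% = receptor plus peptide wells without compound and 100% = peptide-only wells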
Target sequence (Q92731 whole entry, looked up, the tested form may be a part): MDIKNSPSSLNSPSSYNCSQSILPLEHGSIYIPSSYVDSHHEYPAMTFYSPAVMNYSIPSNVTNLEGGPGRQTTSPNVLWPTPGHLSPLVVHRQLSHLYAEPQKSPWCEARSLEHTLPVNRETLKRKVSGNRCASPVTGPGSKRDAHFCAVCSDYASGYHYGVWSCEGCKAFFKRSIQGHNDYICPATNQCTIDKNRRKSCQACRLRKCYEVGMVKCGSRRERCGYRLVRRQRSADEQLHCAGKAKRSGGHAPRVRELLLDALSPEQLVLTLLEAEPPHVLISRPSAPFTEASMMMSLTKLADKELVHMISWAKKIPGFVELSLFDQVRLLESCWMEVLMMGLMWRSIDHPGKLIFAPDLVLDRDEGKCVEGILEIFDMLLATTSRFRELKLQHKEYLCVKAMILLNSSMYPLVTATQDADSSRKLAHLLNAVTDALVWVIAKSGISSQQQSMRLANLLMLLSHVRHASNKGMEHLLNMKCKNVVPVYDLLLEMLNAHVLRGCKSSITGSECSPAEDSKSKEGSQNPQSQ
PTPN22 act: LYP phosphatase activators, primary screen, biochemical, DiFMUP fluorescence, 2 µM. recombinant LYP; 0 = plate median, 100 = signal doubled. hit rate 0.11% among 96,000. activation, % at 2 µM. AID 697, 2007;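 active = activation at 2 µM above a set limit, the mean plus 5 SD, cut at about 37% in these data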
ERa coact pot: enhancers of ERα–SRC-1 coactivator binding, primary screen, biochemical, TR-FRET, ERα LBD, low estradiol | hit rate 1.3% among 86,000 | Estrogen receptor (Homo sapiens), P03372 | coactivator binding (% of control), % at 25.6 µM | TR-FRET ERalpha-LBD/SRC-Cy5 coactivator binding, 2 h; 100 = basal binding, no effect; in the data active = activity above about 200%;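 also: binding measured in presence of low estradiol as agonist stimulus; 0% = peptide alone without receptor and 100% = receptor with peptide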
The depositor's hits bear a star; nt = not tested or not shown; [ ] = dose if it differs, or a comment. Sampled rows, rich in hits. Any-hit rate of the full collection: about 3.4%.

SMILES	ERa coact inh	FAK blocker	LYP inh 2	ERb SRC1 inh	PTPN22 act	ERa coact pot
CCc1cc2cc(C(=O)Nc3ccc(F)cc3)sc2s1	37	-64	4	49	-4	308*[fluorescence artefact?]
COc1ccc2nc(SCC(=O)N3CCN(c4ccc(F)cc4)CC3)c(C#N)cc2c1	14	-2	-5	19	5	481*[fluorescence artefact?]
Cc1ccn2c(C(=O)N/N=C\c3ccccc3[N+](=O)[O-])c(C)nc2c1	nt	3	nt	nt	nt	nt
Cc1ccc(N2CCN(c3cc(C)nc4c5c(C)cc(C)nc5nn34)CC2)cc1	4	nt	nt	15	nt	139
CCCn1c(=N)c(C(=O)NCc2ccc3c(c2)OCO3)cc2c(=O)n3cccc(C)c3nc21	79*[fluorescence artefact?]	3	-37	53*[fluorescence artefact?]	35	26
Cc1ccc(Cl)cc1NC(=O)CC1NCCNC1=O (configuration not stated)	0	-2	-4	1	4	100
CCCCCCc1cc2cc(-c3nnc(-c4cc(OC)c(OC)c(OC)c4)o3)c(=O)oc2cc1O	18	1	43*	0	-43	224*[fluorescence artefact?]
Nc1ncnc2nc(Sc3ccc(Cl)cc3)[nH]c12	-18	2	-6	-12	6	84
CCOC(=O)N1CCC(Nc2c(-c3ccccc3)c(=O)c2=O)CC1	3	1	-7	-9	6	88
CC(NC(=O)CSc1nnc(CC(=O)Nc2ccc(Cl)c(Cl)c2)n1C)c1ccccc1 (configuration not stated)	-2	-2	-9	-7	12	97
COc1ccc(N(CC(=O)Nc2ccc3c(c2)OCCO3)S(=O)(=O)c2c(C)noc2C)cc1	-2	-2	-13	99*[fluorescence artefact?]	11	109
NS(=O)(=O)c1ccc(CCNC2CC(=O)N(CCc3ccccc3)C2=O)cc1 (configuration not stated)	-2	-7	-1	66*	0	107
Cc1ccc(CN2CCSc3ccc(C(=O)N4CCN(c5ncccn5)CC4)cc32)cc1	25	nt	nt	30	nt	378*[fluorescence artefact?]
CCN(CC)c1ccc(/C=c2\sc3nnc(-c4ccccc4Cl)n3c2=O)cc1	-2	0	-6	-3	7	147
CCOc1ccccc1N1CCN(S(=O)(=O)c2ccc3c4c(cccc24)C(=O)N3)CC1	39	5	8	56*[fluorescence artefact?]	-5	55
N#Cc1cc(Oc2cccnc2)c(Oc2cccnc2)cc1C#N	46	-2	8	61*[fluorescence artefact?]	-8	46
CCn1c(SCc2nc3ccccc3[nH]2)nnc1-c1ccc(OC)cc1	7	-7	-12	-13	15	107
CC(=O)C1=C(C)NC(SCC(=O)c2ccc(C)cc2)=C(C#N)C1c1ccco1 (configuration not stated)	6	6	15	18	-10	103
CCOC(=O)C1=C(C)S/C(=C\N(C)C)C1=O	54*	0	1	73*[fluorescence artefact?]	-5	34
CC(=O)c1ccc(Nc2ncnc3c2oc2ccccc23)cc1	45	10	-2	46	1	346*[fluorescence artefact?]
Cc1cc(C)cc(CC(Cc2nc3ccccc3[nH]2)c2nc3ccccc3[nH]2)c1 (configuration not stated)	nt	6	9	nt	-4	nt
CCCCC(=O)Nc1ccc(C(=O)NNC(=O)c2ccccc2Br)cc1	nt	-8	-6	nt	11	nt
COC(=O)C(NC(=O)c1ccccc1)(Nc1cc(C)cc(C)n1)C(F)(F)F (configuration not stated)	-11	-1	-8	-6	4	113
Cc1ccc2nc(NC(=O)c3cccc(-c4cc5ccccc5oc4=O)c3)sc2c1	nt	-2	26*	nt	-22	nt
O=C(Nc1ccncc1)C1c2ccccc2Oc2ccccc21	98*[fluorescence artefact?]	-2	-1	9	5	102
SMILES	ERa coact inh	FAK blocker	LYP inh 2	ERb SRC1 inh	PTPN22 act	ERa coact pot
O=C(Nc1cnc2ccccc2c1)C1COc2ccccc2O1 (configuration not stated)	-2	2	28*	-8	-29	117
O=C(Cc1cccs1)NCCn1ccc2ccccc21	-7	nt	nt	-11	nt	94
O=C(Nc1ccccc1)C1Cc2ccccc2CN1C(=O)c1ccco1 (configuration not stated)	nt	-1	-11	nt	7	nt
COc1ccc(C(=O)c2ccc(CC#N)s2)cc1	nt	2	12	nt	-9	nt
O=C(O)Cn1cnc2scc(-c3cccs3)c2c1=O	38	-6	-6	58*	4	64
O=C1NN(c2ccc(Cl)c(Cl)c2)C(=O)/C1=C/c1cccc(OC(=O)c2cccs2)c1	51*	1	8	28	-8	66
CC(C)Cn1c(CN2CCN(c3ccccc3F)CC2)nc2c1c(=O)[nH]c(=O)n2C	-2	4	2	-4	-3	124
Cn1c(CC(=O)Nc2ccc(Cl)c(Cl)c2)nnc1SCC(=O)N1CCN(c2ccccc2)CC1	72*[fluorescence artefact?]	0	3	39	0	70
Cc1ccc(C(=C2C3C=CC2C2C(=O)NC(=O)C32)c2ccc(C)cc2)cc1 (configuration not stated)	11	4	7	-5	-5	58
CCc1c(C)nc(SCC(N)=O)c(C#N)c1C	10	3	4	-27	-2	108
O=C(Cn1c(=O)oc2cc(S(=O)(=O)N3CCCCCC3)ccc21)NC1CCCCC1	32	nt	9	38	-10	349*
CC(C)CC(NC(=O)C1CCCCC1)C(=O)N1CCN(c2ccccn2)CC1 (configuration not stated)	8	-2	-4	-6	4	124
C=CCn1c(=O)c(C#N)cc2c(=O)n3ccccc3nc21	55*	4	1	57*	-4	41
CC(C)OCCCn1c(=NC(=O)c2ccncc2)c(C#N)cc2c(=O)n3ccccc3nc21	12	7	15	14	-17	91
Cc1ccc(/C=c2\sc3nc(-c4ccco4)nn3c2=O)o1	70*	17	3	64*[fluorescence artefact?]	-5	113
O=c1c2ccccc2nc2n1CCCCC2	-8	-5	6	-9	-7	115
O=C(COc1ccc(Cl)cc1)Nc1ccc(N2CCN(C(=O)c3ccco3)CC2)cc1	nt	4	6	nt	-3	nt
N#C/C(=C(/O)COC(=O)CCCNC(=O)c1ccc(Cl)cc1)c1nc2ccccc2[nH]1	52*[fluorescence artefact?]	-1	-5	40	4	66

Compound activity from PubChem BioAssay.
